PubChem BioAssay (Tox21)
Several values for one entry are separate records, joined by “and”; a condition that tells them apart may be missing. Equal entries are not always repeated. Activity calls are given as the source filed them. Unless noted, the call rests on the fitted dose curve; in most records, active means well fitted curve in the direction sought with a large enough effect in the repeat runs; inconclusive means weak or mixed curves; inactive means no such curve, though single readings can be large; an effect the other way counts as inactive or inconclusive.

What was measured:
[1] = qHTS assay for small molecule disruptors of the mitochondrial membrane potential (AID 720635); further: potency means the concentration at half of the fitted maximal effect
Procedure, shortened: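 Mitochondrial membrane potential tracked with Mito-MPS dye, red aggregates (ex 540/em 590 nm) against green monomers (ex 490/em 535 nm). Compound treatment 1 hr at 37C, dye 30 min in HepG2.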

[2] = qHTS assay to test for compound auto fluorescence at 535 nm (green) in HepG2 cells (AID 720675)
[3] = qHTS assay to test for compound auto fluorescence at 535 nm (green) in HEK293 cells (AID 720680)
[4] = qHTS assay to test for compound auto fluorescence at 590 nm (red) in HEK293 cell free culture (AID 720683)
Procedure, shortened: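 Red-channel autofluorescence of compounds in culture medium (DMEM, 10% FBS), no cells, measured at 540/590 nm. Rose Bengal sodium is the reference fluorophore for equivalence.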

[5] = qHTS assay to test for compound auto fluorescence at 590 nm (red) in HepG2 cell free culture (AID 720684)
Procedure, shortened: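 Plate contents were MEM with 10% FBS plus test compound or DMSO, no cells. Fluorescence was recorded with 540 nm excitation and 590 nm emission.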

[6] = qHTS assay to test for compound auto fluorescence at 460 nm (blue) in HepG2 cell free culture (AID 720685)
Procedure, shortened: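 Compound (23 nL) or DMSO pinned into cell-free MEM with 10% FBS; blue fluorescence read at 405/460 nm excitation/emission, expressed as auto-fluorescence equivalency to triamterene.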

[7] = target: Glucocorticoid receptor (Homo sapiens) (UniProt P04150); assay: qHTS assay to identify small molecule agonists of the glucocorticoid receptor (GR) signaling pathway (AID 720691; active means well fitted activation curve with a large enough effect in the signal ratio in the repeat runs, not every such curve was filed as active; inconclusive means weak or mixed curves, or effect the other way; inactive means no such curve, though single readings can be large or run the other way; the % refers to the signal ratio)
Procedure, shortened: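 qHTS in GR-bla HeLa cells: 4 h settling at 37 C/5% CO2, 18 h compound incubation at 37 C, 2 h LiveBLAzer B/G FRET substrate at room temperature, fluorescence intensity measured.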

[8] = qHTS assay for identifying genotoxic compounds that show differential cytotoxicity against isogenic chicken DT40 cell lines with known DNA damage response pathways - wild type cell line (AID 743012); further: nearly all actives have a fitted effect of over 60% in size; further: potency means the concentration at half of the fitted maximal effect
Procedure, shortened: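 First, wild type DT40 cells were plated at 300 per well and equilibrated about 0.5 h at 37 C/5% CO2. Next, compounds in DMSO were added and exposure lasted 40 h. Finally, CellTiter-Glo was added for 30 min at room temperature and luminescence recorded.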

[9] = qHTS assay for identifying genotoxic compounds that show differential cytotoxicity against isogenic chicken DT40 cell lines with known DNA damage response pathways - Rad54/Ku70 mutant cell line (AID 743015); further: nearly all actives have a fitted effect of over 60% in size; further: potency means the concentration at half of the fitted maximal effect
[10] = qHTS assay to identify small molecule antagonists of the androgen receptor (AR) signaling pathway - cell viability counter screen (AID 743033; further: nearly all actives have a fitted effect of over 45% in size)
[11] = qHTS assay to identify small molecule antagonists of the thyroid receptor (TR) signaling pathway (AID 743065); further: nearly all actives have a fitted effect of over 55% in size; further: potency means the concentration at half of the fitted maximal effect
Procedure, shortened: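 Antagonism measured as loss of luciferase signal in GH3 cells stably carrying a TRE-luciferase reporter, co-treated with compound and T3 (1 nM final) for 23.5 h at 37 C. Viability was read in the same well by CellTiter-Fluor.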

[12] = target: Estrogen receptor (Homo sapiens) (UniProt P03372); assay: qHTS assay to identify small molecule agonists of the estrogen receptor alpha (ER-alpha) signaling pathway (AID 743075; calls by dose curve;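 further: HEK293 GripTite cells with ER-alpha and UAS-driven beta-lactamase reporter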; further: potency means the concentration at half of the fitted maximal effect)
[13] = target: Estrogen receptor (Homo sapiens) (UniProt P03372); assay: qHTS assay to identify small molecule agonists of the estrogen receptor alpha (ER-alpha) signaling pathway using the BG1 cell line (AID 743079); further: nearly all actives have a fitted effect of over 20% in size; further: potency means the concentration at half of the fitted maximal effect
[14] = qHTS assay to identify small molecule antagonists of the estrogen receptor alpha (ER-alpha) signaling pathway using the BG1 cell line (AID 743080; calls by dose curve;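 further: BG1 cells stimulated with 17beta-estradiol alongside compound; series mostly up to about 70 µM; nearly all actives have a fitted effect of over 25% in size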)
Procedure, shortened: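 Quantitative HTS on the Tox21 10K library: BG1 cells with endogenous ER-alpha and ERE-luciferase reporter, 17beta-estradiol stimulation, 21.5 h compound exposure, luminescence endpoint with parallel fluorescence cytotoxicity counter-read.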

[15] = target: Aryl hydrocarbon receptor (Homo sapiens) (UniProt P35869); assay: qHTS assay to identify small molecule that activate the aryl hydrocarbon receptor (AhR) signaling pathway (AID 743085);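 further: HG2L7.5c1 human HepG2 liver cells with stably integrated DRE-driven firefly reporter; series mostly up to about 70 µM; nearly all actives have a fitted effect of over 15% in size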
Procedure, shortened: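 Compounds were tested in HepG2 hepatocellular carcinoma cells harbouring a stably integrated luciferase gene under control of 20 DREs. Increased reporter signal after 24 h treatment at 37C was taken as AhR activation.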

[16] = target: Peroxisome proliferator-activated receptor gamma (Homo sapiens) (UniProt P37231); assay: qHTS assay to identify small molecule agonists of the peroxisome proliferator-activated receptor gamma (PPARg) signaling pathway (AID 743094; active means well fitted activation curve with a large enough effect in the signal ratio in the repeat runs, not every such curve was filed as active; inconclusive means weak or mixed curves, or effect the other way; inactive means no such curve, though single readings can be large or run the other way; the % refers to the signal ratio)
Procedure, shortened: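 Compounds dissolved in DMSO were added to PPARg UAS-bla HEK293H cells for 17 h at 37C, and reporter expression was quantified by fluorescence intensity after 1 h with LiveBLAzer B/G FRET substrate.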

[17] = target: Nuclear receptor subfamily 1 group I member 2 (Homo sapiens) (UniProt O75469); assay: Human pregnane X receptor (PXR) activation by small molecules, qHTS assay (AID 1346985); further: nearly all actives have a fitted effect of over 40% in size; further: potency means the concentration at half of the fitted maximal effect
Procedure, shortened: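 DPX-2 cells (HepG2 co-transfected with a PXR response element and a CYP3A4-promoter luciferase construct) were seeded at 2,000 per well, rested 5 hr at 37C, then exposed to DMSO-dissolved compounds for 24 hr. Activation was read as luciferase luminescence.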

[18] = qHTS assay to identify small molecule antagonists of the thyroid receptor (TR) signaling pathway - cell viability counter screen (AID 743064); further: nearly all actives have a fitted effect of over 50% in size; further: potency means the concentration at half of the fitted maximal effect
Procedure, shortened: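 Rat GH3 pituitary tumor cells stably expressing two TR response elements driving luciferase were plated, rested 4 h, then dosed with library compounds and T3 (1 nM final). After 23.5 h at 37 °C, CellTiter-Fluor was added for 30 min and fluorescence recorded.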

[19] = qHTS assay to test for compound auto fluorescence at 535 nm (green) in HepG2 cell free culture (AID 720686)
[20] = qHTS assay to test for compound auto fluorescence at 460 nm (blue) in HepG2 cells (AID 720687)
Procedure, shortened: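 Blue-channel autofluorescence (Ex/Em 405/460 nm, triamterene-equivalent) was measured after 1 hr compound exposure at 37 C, 5% CO2. Cells were HepG2, plated overnight at 37 C in MEM plus 10% FBS.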

Measured: Potency

Chain of Estrogen receptor (Homo sapiens) (P03372 whole entry, looked up): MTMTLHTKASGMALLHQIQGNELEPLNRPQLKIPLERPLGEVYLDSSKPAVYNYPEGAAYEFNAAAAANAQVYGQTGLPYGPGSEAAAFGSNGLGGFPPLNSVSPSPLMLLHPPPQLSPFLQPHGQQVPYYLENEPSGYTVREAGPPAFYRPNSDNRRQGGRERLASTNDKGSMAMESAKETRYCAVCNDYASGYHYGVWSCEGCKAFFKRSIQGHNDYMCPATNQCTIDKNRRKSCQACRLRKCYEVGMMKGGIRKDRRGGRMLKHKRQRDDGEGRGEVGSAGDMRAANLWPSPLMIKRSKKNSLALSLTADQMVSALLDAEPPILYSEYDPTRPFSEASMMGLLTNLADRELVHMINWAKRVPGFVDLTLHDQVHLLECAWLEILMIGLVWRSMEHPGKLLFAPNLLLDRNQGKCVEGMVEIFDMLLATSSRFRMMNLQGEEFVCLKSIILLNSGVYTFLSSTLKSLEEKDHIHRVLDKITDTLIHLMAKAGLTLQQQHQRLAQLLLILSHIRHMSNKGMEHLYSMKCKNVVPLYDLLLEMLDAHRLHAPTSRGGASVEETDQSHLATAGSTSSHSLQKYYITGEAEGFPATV
Chain of Aryl hydrocarbon receptor (Homo sapiens) (P35869 whole entry, looked up): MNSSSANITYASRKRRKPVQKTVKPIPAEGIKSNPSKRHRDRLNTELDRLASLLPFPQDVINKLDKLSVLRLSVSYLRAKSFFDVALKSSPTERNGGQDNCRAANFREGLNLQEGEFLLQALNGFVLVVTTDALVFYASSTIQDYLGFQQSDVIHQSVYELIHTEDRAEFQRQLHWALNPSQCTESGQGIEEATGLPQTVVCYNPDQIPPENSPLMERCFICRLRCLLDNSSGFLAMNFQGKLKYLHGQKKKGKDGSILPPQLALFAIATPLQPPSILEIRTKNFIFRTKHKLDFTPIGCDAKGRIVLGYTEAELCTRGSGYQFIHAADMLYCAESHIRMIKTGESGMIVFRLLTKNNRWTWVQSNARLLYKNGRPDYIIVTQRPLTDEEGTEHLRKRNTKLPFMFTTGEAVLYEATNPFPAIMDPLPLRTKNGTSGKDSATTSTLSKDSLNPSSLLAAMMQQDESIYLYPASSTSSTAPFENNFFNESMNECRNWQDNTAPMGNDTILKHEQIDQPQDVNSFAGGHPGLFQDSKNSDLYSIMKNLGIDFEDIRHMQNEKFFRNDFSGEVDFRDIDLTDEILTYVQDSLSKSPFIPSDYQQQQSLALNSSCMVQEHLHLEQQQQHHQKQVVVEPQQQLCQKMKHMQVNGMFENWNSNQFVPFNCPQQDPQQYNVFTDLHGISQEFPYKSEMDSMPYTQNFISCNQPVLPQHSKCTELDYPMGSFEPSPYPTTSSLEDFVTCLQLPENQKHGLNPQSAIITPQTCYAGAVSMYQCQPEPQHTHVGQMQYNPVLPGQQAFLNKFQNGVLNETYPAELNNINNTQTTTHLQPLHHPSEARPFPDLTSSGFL
Chain of Peroxisome proliferator-activated receptor gamma (Homo sapiens) (P37231 whole entry, looked up): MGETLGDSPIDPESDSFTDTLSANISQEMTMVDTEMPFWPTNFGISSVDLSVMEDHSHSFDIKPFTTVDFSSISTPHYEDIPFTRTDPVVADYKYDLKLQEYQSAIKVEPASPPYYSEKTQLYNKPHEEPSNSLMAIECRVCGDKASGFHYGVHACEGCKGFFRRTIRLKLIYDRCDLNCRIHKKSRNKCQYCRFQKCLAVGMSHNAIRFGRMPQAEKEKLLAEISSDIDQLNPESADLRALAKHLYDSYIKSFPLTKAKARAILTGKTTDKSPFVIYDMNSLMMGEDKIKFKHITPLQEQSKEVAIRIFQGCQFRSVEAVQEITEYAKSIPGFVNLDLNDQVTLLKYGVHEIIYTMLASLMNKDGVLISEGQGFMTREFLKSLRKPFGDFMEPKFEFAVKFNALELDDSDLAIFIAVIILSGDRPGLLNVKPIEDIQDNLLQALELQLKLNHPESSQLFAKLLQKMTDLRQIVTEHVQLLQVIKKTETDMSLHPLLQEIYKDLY
Chain of Glucocorticoid receptor (Homo sapiens) (P04150 whole entry, looked up): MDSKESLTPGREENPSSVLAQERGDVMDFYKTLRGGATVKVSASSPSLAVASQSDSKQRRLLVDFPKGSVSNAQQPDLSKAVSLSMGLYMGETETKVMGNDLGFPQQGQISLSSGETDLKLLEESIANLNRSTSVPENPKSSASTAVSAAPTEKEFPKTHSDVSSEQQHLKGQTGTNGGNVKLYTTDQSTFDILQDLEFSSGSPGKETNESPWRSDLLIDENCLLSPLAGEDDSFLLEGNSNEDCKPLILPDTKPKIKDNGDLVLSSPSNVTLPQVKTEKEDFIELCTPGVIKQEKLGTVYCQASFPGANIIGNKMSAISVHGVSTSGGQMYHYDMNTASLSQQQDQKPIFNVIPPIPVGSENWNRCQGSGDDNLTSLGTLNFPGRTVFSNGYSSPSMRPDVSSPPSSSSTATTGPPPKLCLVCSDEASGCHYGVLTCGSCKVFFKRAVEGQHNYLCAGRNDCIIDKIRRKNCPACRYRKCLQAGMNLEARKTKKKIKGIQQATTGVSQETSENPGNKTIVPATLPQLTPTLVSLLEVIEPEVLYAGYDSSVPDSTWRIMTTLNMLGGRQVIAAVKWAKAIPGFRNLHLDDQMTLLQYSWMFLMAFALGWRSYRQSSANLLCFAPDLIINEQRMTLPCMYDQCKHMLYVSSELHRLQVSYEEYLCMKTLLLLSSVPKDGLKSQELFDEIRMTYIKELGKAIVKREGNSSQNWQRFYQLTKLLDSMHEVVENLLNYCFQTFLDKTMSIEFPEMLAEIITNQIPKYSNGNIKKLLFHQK

OC[C@@H](O)[C@H]1O[C@@H]2O[C@@H](C(Cl)(Cl)Cl)O[C@@H]2[C@H]1O
not listed: [18] | [19] | [20]
inactive: all other assays above

NCC[C@H](O)C(=O)N[C@@H]1C[C@H](N)[C@@H](O[C@H]2O[C@H](CN)[C@@H](O)[C@H](O)[C@H]2N)[C@H](O[C@@H]2O[C@H](CO)[C@@H](O)[C@H]2O)[C@H]1O
not listed: [1] | [5] | [7] | [8] | [11] | [19] | [20]
inactive: all other assays above

Oc1ccc2c3c1O[C@H]1[C@@H](O)CC[C@@]4(O)[C@@H](C2)N(CC2CCC2)CC[C@]314
not listed: [1] | [6] | [14] | [16]
inactive: all other assays above

OC(c1ccccc1)(c1ccccc1)C1CN2CCC1CC2 (centres undefined)
active: [8] 26.6 µM | [11] 29.8 µM
not listed: [1] | [2] | [3] | [6] | [9] | [18]
inactive: all other assays above

c1csc(C2(N3CCCCC3)CCCCC2)c1
not listed: [7] | [8] | [11] | [16] | [17]
inactive: all other assays above

O=C1Nc2ccc(Cl)cc2C(c2ccccc2Cl)=NC1O (centres undefined)
not listed: [8] | [15]
inactive: all other assays above

CN1c2ccccc2C(NCCCCCCC(=O)O)c2ccc(Cl)cc2S1(=O)=O (centres undefined)
active: [17] 7.94 µM
not listed: [1] | [5] | [8] | [9] | [10] | [18] | [19]
inactive: all other assays above

CCCC(=O)OC(C(Cl)(Cl)Cl)P(=O)(OC)OC (centres undefined)
active: [13] 26.6 µM
not listed: [1] | [8] | [10] | [14] | [15] | [16]
inactive: all other assays above

C=CCC1(C(C)CCC)C(=O)N=C(S)NC1=O (centres undefined)
not listed: [10] | [11] | [17] | [19]
inactive: all other assays above

CCC/C=C/C=C/C(=O)O[C@H]1/C(=C/C(=O)OC)C[C@H]2C[C@H]([C@@H](C)O)OC(=O)C[C@H](O)C[C@@H]3C[C@H](OC(C)=O)C(C)(C)[C@](O)(C[C@@H]4C/C(=C/C(=O)OC)C[C@H](/C=C/C(C)(C)[C@]1(O)O2)O4)O3
inactive: [3] | [4] | [5] | [19] | [20] | [10] | [14] | [15] | [16]
active: [1] 0.0038 µM | [9] 0.0042 µM | [18] 10.6 µM | [11] 9.44 µM

O=C(OCCN1CCCCC1)C(O)(c1ccccc1)c1ccccc1
not listed: [1] | [7] | [8] | [10]
inactive: all other assays above

CCN1C[C@]2(COC)[C@H](O)C[C@H](OC)[C@@]34[C@@H]5C[C@@]6(O)[C@H](OC(=O)c7ccccc7)[C@@H]5[C@@](OC(C)=O)([C@@H]([C@H](OC)[C@H]23)[C@@H]14)[C@@H](O)[C@@H]6OC
not listed: [2] | [4] | [7] | [10] | [20]
inactive: all other assays above

CN(C)[C@H](Cc1ccccc1)c1ccccc1
not listed: [3] | [4] | [5] | [15]
inactive: all other assays above

Oc1cc[c]([Hg][Cl])cc1
inactive: [2] | [3] | [4] | [5] | [6] | [19] | [20]
active: [1] 11.9 µM | [8] 422 nM and 596 nM | [9] 0.473 µM | [18] 596 nM and 841 nM | [11] 422 nM and 531 nM | [12] 21.3 µM [inconclusive]
